High-throughput results deposited in PubChem BioAssay by National Center for Advancing Translational Sciences (NCATS).
WRN inhibitor = blocks human WRN helicase | Q14191 | WRN helicase unwinding, fluorescent forked duplex, kinetic | Potency, µM (titrated, usually from 114 µM), inactives show top-dose activity change, negative = inhibition, hits mostly inhibitors | 360,000 compounds, 0.46% hits | AID 651768; further: nearly all actives have a fitted effect of over 55% in size
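Kinetic fluorescence helicase assay: unwinding of a quenched forked DNA duplex (100 nM final) with 2 mM ATP final raises red fluorescence (525/598 nm). Compounds sat 15 min at room temperature with 20 nM WRN beforehand.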
BLM inh = inhibitors of human Bloom syndrome helicase BLM; 350,000 compounds, 0.2% hits; P54132; Potency, µM (series often up to 56.1 µM), for the others: top-dose activity change, negative = inhibition, actives largely listed as inhibitors; recombinant BLM DNA unwinding, fluorescence dequenching;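 further: plate controls were vehicle for no effect and no enzyme for full effect; nearly all actives have a fitted effect of over 35% in size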
RECQ1 helicase = RECQ1 (human) helicase inhibition; P46063; RECQ1 DNA unwinding, red fluorescence kinetic read; Potency, µM (highest dose often 57.3 µM), inactives show at the top dose activity, negative = inhibition, usual class: inhibitors; 240,000 compounds, 0.54% hits;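 further: plate controls were vehicle for no effect and no enzyme for full effect; nearly all actives have a fitted effect of over 30% in size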
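50 nM RECQ1T1 preincubated 15 min with compound in Tris pH 8.0 buffer with MgCl2, DTT, Tween-20 and 2.5 ug/ml poly(dI-dC); started with 200 nM TAMRA/BHQ-2 forked duplex and 2 mM ATP. Unwinding read as fluorescence (525/598 nm), two reads 2 h apart.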
L3MBTL1 block = L3MBTL1 (human) inhibition; 230,000 compounds, 0.66% hits; Q9Y468; AID 485360; Potency, µM (series often up to 57.1 µM), inactives show top-dose activity, negative = inhibition, usual class: inhibitors; AlphaScreen L3MBTL1–H3K9me1 peptide binding; further: nearly all actives have a fitted effect of over 60% in size
Target sequence (Q9Y468 whole entry, looked up): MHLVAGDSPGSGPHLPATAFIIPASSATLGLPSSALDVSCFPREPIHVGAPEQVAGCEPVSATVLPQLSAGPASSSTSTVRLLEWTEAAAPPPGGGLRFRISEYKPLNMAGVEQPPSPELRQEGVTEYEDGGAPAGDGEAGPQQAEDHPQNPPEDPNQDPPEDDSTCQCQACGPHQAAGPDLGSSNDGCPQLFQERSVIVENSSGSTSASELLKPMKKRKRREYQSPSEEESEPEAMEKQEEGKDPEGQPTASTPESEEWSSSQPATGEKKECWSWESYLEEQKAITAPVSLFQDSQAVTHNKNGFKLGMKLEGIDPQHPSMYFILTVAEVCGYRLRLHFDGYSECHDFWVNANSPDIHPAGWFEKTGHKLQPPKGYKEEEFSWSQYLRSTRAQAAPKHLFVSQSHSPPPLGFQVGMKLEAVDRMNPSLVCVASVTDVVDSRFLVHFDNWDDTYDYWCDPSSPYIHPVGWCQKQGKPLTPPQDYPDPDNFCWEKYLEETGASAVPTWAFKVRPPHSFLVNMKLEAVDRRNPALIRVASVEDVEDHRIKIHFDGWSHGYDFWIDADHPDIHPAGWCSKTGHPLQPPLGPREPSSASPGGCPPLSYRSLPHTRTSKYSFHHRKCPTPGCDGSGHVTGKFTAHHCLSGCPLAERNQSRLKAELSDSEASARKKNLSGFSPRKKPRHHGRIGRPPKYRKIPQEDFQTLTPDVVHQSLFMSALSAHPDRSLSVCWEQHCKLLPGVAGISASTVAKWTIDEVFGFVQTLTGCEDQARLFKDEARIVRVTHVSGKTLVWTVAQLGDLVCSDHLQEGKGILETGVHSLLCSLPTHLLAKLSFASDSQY
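L3MBTL1 50 nM + b-AHA-H3(1-15)K9me1 75 nM, 30 min RT; compound added, 30 min RT; streptavidin donor/Ni-chelate acceptor beads 10 ug/mL each final, 30 min RT dark; AlphaScreen read.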
FEN1 inh = blocks human flap endonuclease 1; P39748; Recombinant FEN1 flap cleavage, fluorescence, 15 min; Potency, µM (highest dose often 114 µM), for inactives: top-dose activity change, negative = inhibition, most hits filed as inhibitors; 390,000 compounds, 0.35% hits; further: nearly all actives have a fitted effect of over 65% in size
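FEN1 at 10 nM, compound pretreatment for 15 min (room temperature), 50 nM final substrate to initiate; endpoint reads at 0 and 15 min; DMSO-only plates used as vehicle background.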
An asterisk follows results filed as active; i = inactive; ? = inconclusive; / = no result shown; [ ] = another dose, or the depositor's remark. Shown are actives, neighbours in structure and some others; about 0.99% of the full set was active somewhere. The call rests on the fitted dose curve; in most records, active means well fitted curve in the direction sought with a large enough effect; inconclusive means small, poorly fitted or top-dose-only effect, or another doubt; inactive means no such curve, though single readings can be large; an effect the other way counts as inactive or inconclusive. Unless noted, on the % scale 0 is the no-effect control and ±100 the full control effect; potency means the concentration at half of the fitted maximal effect.

SMILES | WRN inhibitor | BLM inh | RECQ1 helicase | L3MBTL1 block | FEN1 inh
CC1(C)NC(=O)C(CCc2ccccc2)NC1=O (centres undefined) | -3% | / | / | / | /
Cc1cc(NC(=O)CSc2ncnc3sccc23)no1 | -11% | -2% | 0% | -9% | -13%
Cc1ccc(S(=O)(=O)/N=C2\C=C(Nc3cccc(C(=O)O)c3)C(=O)c3ccccc32)cc1 | 8% | 20µM* | / | / | ?
CCN(CC)S(=O)(=O)c1cccc(C(=O)N/N=C/c2ccc(O)c(O)c2O)c1 | 25µM* | -22% | ? | ? | ?
O=C(O)COc1ccccc1/C=N/NC(=O)c1cc(-c2ccccc2)nc2ccccc12 | -20% | -2% | 28% | / | -1%
CCCC(=O)N(C1CC(C)C(C#N)(C#N)C1(C#N)C#N)N(C)C (centres undefined) | -31% | 12% | -1% | -5% | -16%
Oc1cccc(O)c1O | / | -10% | 6.3µM* | / | /
CCOc1ccc(C(=O)Nc2cccc(NC(=O)c3ccco3)c2)cc1Cl | / | -1% | / | / | 89µM*
COc1ccc(-c2noc(N3CCC(C(=O)NCCCN4CCCC(C)C4)CC3)n2)cc1 (centres undefined) | 1% | -11% | / | 1% | 20%
C=CC#CC[N+]1(CC#Cc2ccccc2)CCOCC1 | 22µM* | 72% | -19% | 10% | 18µM*
O=C(Nc1ccc(C2=NCCN2)cc1)c1ccc(C(=O)Nc2ccc(C3=NCCN3)cc2)c(Cl)c1 | ? | 257% | 57% | -20% | 50µM*
O=c1c2cc(F)ccc2sn1-c1ccccc1 | -5% | / | / | -5% | 79µM*
CC(C)(C)c1c(Cl)c(O)c(-c2ccccc2)c(=O)n1-c1ccccc1 | 50µM* | -9% | i | 32µM* | -17%
Cc1ccc(Cl)cc1N1CCN(S(=O)(=O)c2c(C)[nH]c(=O)[nH]c2=O)CC1 | 4% | 0% | -6% | -1% | -4%
CCCCC#Cc1ccc(C(=O)NNC(=O)Nc2cc(Cl)cc(Cl)c2)o1 | 5% | -3% | i | 4% | -1%
CCN(Cc1cccc(S(=O)(=O)O)c1)c1ccc(C(=C2C=CC(=[N+](CC)Cc3cccc(S(=O)(=O)O)c3)C=C2)c2ccc(O)cc2S(=O)(=O)O)cc1 | / | / | / | / | 13µM*
CC/C(=N\Nc1ccccc1[N+](=O)[O-])c1ccc(O)cc1 | -7% | 4% | ? | 25µM* | -32%
Oc1c(Cl)cc(Cl)cc1Sc1cc(Cl)cc(Cl)c1O | / | ? | 40µM* | -11% | /
Cc1csc2nc3ccccc3c(=O)n12 | 3%[57.1 µM] | -3% | -5% | -2% | 1%
COc1cc(N(C)C)ccc1C=c1c2ccccc2n2c1cc(-c1ccccc1)[n+]2C | 20µM* | / | / | / | 7.9µM*
O=C1C(Cl)=C(NC2CCc3ccccc32)C(=O)c2ncccc21 (centres undefined) | / | 2.5µM* | 11µM* | / | /
O=C(N/N=C\c1ccc(Sc2ccccn2)o1)c1cccc(F)c1 | -4% | -4% | -2% | 0% | 13%
CCN(Cc1cccc(S(=O)(=O)O)c1)c1ccc(C(=C2C=CC(=[N+](CC)Cc3cccc(S(=O)(=O)O)c3)C=C2)c2ccccc2S(=O)(=O)[O-])cc1 | / | / | / | / | 32µM*
Cn1ccnc1SCC(=O)Nc1sccc1C#N | -9%[57.1 µM] | -19% | 0% | ? | -4%
COc1cccc(CN2C(=O)C3CCCN3c3ccc(S(=O)(=O)N4CCOCC4)cc32)c1 (centres undefined) | / | -4% | 28µM* | 2% | /
SMILES | WRN inhibitor | BLM inh | RECQ1 helicase | L3MBTL1 block | FEN1 inh
CCCN(CCC)C1=N/C(=C\c2ccco2)C(=O)N1c1ccccc1 | -3% | -11% | 28µM* | / | -8%
COCC(=O)N(Cc1cc2ccccc2[nH]c1=O)c1ccccc1OC | 4% | 0% | 0% | / | 0%
Cc1cc(C(=O)O)ccc1-n1c(C)cc(C=C2C(=O)c3ccccc3C2=O)c1C | -19%[11.6 µM] | -9% | -15% | ? | -18%
c1ccc(CCNc2ncnc3c2nnn3Cc2ccccc2)cc1 | -1% | -1% | -4% | 2% | -13%
O=C(C#Cc1ccccc1)c1ccc([N+](=O)[O-])cc1 | 32µM* | -11% | -6% | / | -3%
COC(=O)Cc1c(C)c2ccc(OCC(=O)NC3CCS(=O)(=O)C3)cc2oc1=O (centres undefined) | 5% | 2% | / | / | 2%
CCOC(=O)c1nn(-c2ccccc2)c(=O)c2c(N)scc12 | ? | -7% | -3% | -9% | -20%
Cc1ccccc1NC(=O)CSc1ccsc1[N+](=O)[O-] | 50µM* | -25% | ? | 25µM* | ?
CC(/C=C1\SC(=S)N(CCC(=O)Nc2cccc(C(=O)O)c2)C1=O)=C\c1ccccc1 | 79µM* | -17% | / | / | -11%
CN(C)c1ccc2cc(S(=O)(=O)O)cc(O)c2c1 | ? | / | / | / | 50µM*
O=C1NC(Cc2ccccc2)C(=O)N1Cc1ccccc1 (centres undefined) | 2% | / | / | / | -10%
NC(=O)[C@H]1CC2(CC(c3cccc(NC(=O)[C@H]4CCC(=O)N4)c3)=NO2)CN1C(=O)c1ccccc1 (some centres undefined) | -7%[11.6 µM] | -7% | i | / | 79µM*
COc1cc2c(cc1OC)/C(=C/C#N)NC(C)(C)C2 | 4% | -3% | 0% | 2% | -16%
COc1ccc2oc(C(=O)Nc3nc(-c4ccccn4)cs3)c(C)c2c1 | -19% | / | / | 25µM* | -4%
COc1cc(/C=C2\SC(=S)N(NC(=O)c3ccc(O)cc3)C2=O)ccc1O | 28µM* | -13% | / | / | ?
FC(F)(F)c1cccc(OCc2nnc3n2CCC3)c1 | -3% | 2% | 1% | 51% | -3%
Cc1nc(NC2=NCN(CCCN3CCOCC3)CN2)nc2c(C)cccc12 | 86% | 134% | 14% | -4%[11.4 µM] | 40µM*
C[N+]1(CC(=O)Nc2ccc(F)cc2)CCN(C(=O)c2ccco2)CC1 | -1% | -2% | i | 3% | -2%
O=C(Nc1cccnc1Cl)c1ccc(=O)oc1 | ? | 55% | ? | ? | 20µM*
COc1cc2c(NC3CCN(C)CC3)nc(N3CCCN(C)CC3)nc2cc1OCCCCCCN(C)C | / | / | / | / | 22µM*
CC1CCCCC1NC(=O)COC(=O)c1c2c(nc3ccccc13)/C(=C\c1ccco1)CC2 (centres undefined) | ? | / | / | / | 50µM*
CC(=O)c1ccc(S(=O)(=O)N2CCN(C(=O)c3ccc(-n4nc(C)c(Cl)c4C)cc3)CC2)cc1 | 7% | / | / | -2% | 12%
CCn1c(C)nc2cc(C(=O)N/N=C/c3cccc(OC)c3O)ccc21 | -21% | -20% | 25% | -28% | ?
COc1ccc(Cl)cc1NCCC(O)c1ccc(F)cc1 (centres undefined) | 1% | -8% | / | / | -4%
CCN(CC)c1ccc(/C=C/c2ccc3ccccc3n2)cc1 | / | / | / | / | 45µM*
